# According to the supplement of paper PMC10646978:
# ± gives the standard deviation.
# What was measured:
# Settings in all cases: modulator concentration 10 µM
# [1] = test system: RAW-Dual (murine macrophage reporter line); experiment: NF-kB reporter (SEAP) activity fold change vs agonist alone; higher = enhanced NF-kB activity
# Method in brief: (§1)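 Overnight stimulation with a PRR agonist followed pre-incubation for 1 hour at 37 °C with compound at 10 μM final. This was done in RAW-Dual murine macrophage reporter cells seeded at 50 000 per well in 384-well plates. NF-κB (SEAP, QUANTI-Blue absorbance at 620 nm) and IRF (Lucia luciferase, QUANTI-Luc luminescence) were read from the supernatant. Each reporter's fold change relative to the mean agonist-only control on the same plate was averaged over replicate plates.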
# [2] = test system: RAW-Dual (murine macrophage reporter line); experiment: IRF reporter (Lucia luciferase) activity fold change vs agonist alone; higher = enhanced IRF activity
# Method in brief: as §1
# [3] = test system: RAW-Dual (murine macrophage reporter line); experiment: viability score (confluency relative to resting cells, overnight) (fraction); higher = more viable, active = viable (0.7 or more)
# Method in brief: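 RAW-Dual macrophages in 384-well plates were exposed overnight to compound at 10 μM final. Confluency was imaged with IncuCyte, and two confluency masks were generated with IncuCyte software over all imaged wells. The viability score is confluency expressed relative to resting cells. Compounds were called viable if both masks exceeded 70% of resting cells.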
# [4] = agonist: CpG ODN 1826 0.5 ug/mL
smiles,measurement,setting,value
O=C(Nc1cc(C(F)(F)F)cc(C(F)(F)F)c1)c1cc2ccccc2o1,NF-kB reporter,[1]; [4],0.961 ± 0.082
same,NF-kB reporter,[1]; agonist: LPS 0.1 ug/mL,1.05 ± 0.08
same,NF-kB reporter,[1]; agonist: MPLA […],0.952 ± 0.12
same,IRF reporter,[2]; agonist: 3'3'-cGAMP 10 ug/mL,0.953 ± 0.042
same,IRF reporter,[2]; agonist: LPS 0.1 ug/mL,1.32 ± 0.25
same,IRF reporter,[2]; agonist: MPLA […],1.03 ± 0.29
same,viability score,[3],1.01 (active)
O=C(CCC(=O)OCC(=O)c1cccs1)Nc1ccc(Oc2ccccc2)cc1,NF-kB reporter,[1]; [4],0.756 ± 0.064
same,NF-kB reporter,[1]; agonist: LPS 0.1 ug/mL,0.842 ± 0.054
same,NF-kB reporter,[1]; agonist: MPLA […],1.04 ± 0.12
same,IRF reporter,[2]; agonist: 3'3'-cGAMP 10 ug/mL,0.995 ± 0.05
same,IRF reporter,[2]; agonist: LPS 0.1 ug/mL,1.22 ± 0.085
same,IRF reporter,[2]; agonist: MPLA […],1.38 ± 0.13
same,viability score,[3],1 (active)
COC1(c2ccc(Cl)cc2)OC(=O)c2ccccc21 (stereo unspecified),NF-kB reporter,[1]; [4],0.805 ± 0.1
same,NF-kB reporter,[1]; agonist: LPS 0.1 ug/mL,0.974 ± 0.052
same,NF-kB reporter,[1]; agonist: MPLA […],1.07 ± 0.093
same,IRF reporter,[2]; agonist: 3'3'-cGAMP 10 ug/mL,0.9 ± 0.052
same,IRF reporter,[2]; agonist: LPS 0.1 ug/mL,1.06 ± 0.073
same,IRF reporter,[2]; agonist: MPLA […],1.13 ± 0.16
same,viability score,[3],0.992 (active)
O=S1(=O)N=C(NN=Cc2ccccc2O)c2ccccc21,NF-kB reporter,[1]; [4],1 ± 0.081
same,NF-kB reporter,[1]; agonist: LPS 0.1 ug/mL,0.95 ± 0.14
same,NF-kB reporter,[1]; agonist: MPLA […],1.1 ± 0.12
same,IRF reporter,[2]; agonist: 3'3'-cGAMP 10 ug/mL,1 ± 0.049
same,IRF reporter,[2]; agonist: LPS 0.1 ug/mL,1.25 ± 0.16
same,IRF reporter,[2]; agonist: MPLA […],1.46 ± 0.25
same,viability score,[3],1.03 (active)
O=c1cc(-c2ccc(O)c(O)c2)oc2cc(O)cc(O)c12 [Prestw-870],NF-kB reporter,[1]; [4],1.08 ± 0.18
same,NF-kB reporter,[1]; agonist: LPS 0.1 ug/mL,1.21 ± 0.12
same,NF-kB reporter,[1]; agonist: MPLA […],2 ± 0.16
same,IRF reporter,[2]; agonist: 3'3'-cGAMP 10 ug/mL,0.181 ± 0.0054
same,IRF reporter,[2]; agonist: LPS 0.1 ug/mL,0.663 ± 0.14
same,IRF reporter,[2]; agonist: MPLA […],0.61 ± 0.065
same,viability score,[3],0.995 (active)
OCC(S)CS (stereo unspecified),NF-kB reporter,[1]; [4],0.949 ± 0.072
same,NF-kB reporter,[1]; agonist: LPS 0.1 ug/mL,0.909 ± 0.059
same,NF-kB reporter,[1]; agonist: MPLA […],0.988 ± 0.023
same,IRF reporter,[2]; agonist: 3'3'-cGAMP 10 ug/mL,0.336 ± 0.034
same,IRF reporter,[2]; agonist: LPS 0.1 ug/mL,0.84 ± 0.07
same,IRF reporter,[2]; agonist: MPLA […],0.912 ± 0.081
same,viability score,[3],0.994 (active)
O=c1[nH]cnc2ccccc12,NF-kB reporter,[1]; [4],0.416 ± 0.14
same,NF-kB reporter,[1]; agonist: LPS 0.1 ug/mL,0.159 ± 0.013
same,NF-kB reporter,[1]; agonist: MPLA […],0.215 ± 0.019
same,IRF reporter,[2]; agonist: 3'3'-cGAMP 10 ug/mL,0.133 ± 0.013
same,IRF reporter,[2]; agonist: LPS 0.1 ug/mL,0.378 ± 0.098
same,IRF reporter,[2]; agonist: MPLA […],0.0913 ± 0.014
same,viability score,[3],0.561 (inactive)
Cc1ccc(C23CC4CC(CC(CN)(C4)C2)C3)cc1.Cl,NF-kB reporter,[1]; [4],0.827 ± 0.062
same,NF-kB reporter,[1]; agonist: LPS 0.1 ug/mL,1.02 ± 0.063
same,NF-kB reporter,[1]; agonist: MPLA […],1.95 ± 0.14
same,IRF reporter,[2]; agonist: 3'3'-cGAMP 10 ug/mL,0.741 ± 0.031
same,IRF reporter,[2]; agonist: LPS 0.1 ug/mL,1.27 ± 0.15
same,IRF reporter,[2]; agonist: MPLA […],1.29 ± 0.13
same,viability score,[3],0.46 (inactive)
O=C(O)c1ccc2c(c1)nc(Nc1cccc(Cl)c1)c1ccncc12,NF-kB reporter,[1]; [4],1.24 ± 0.19
same,NF-kB reporter,[1]; agonist: LPS 0.1 ug/mL,1.35 ± 0.35
same,NF-kB reporter,[1]; agonist: MPLA […],1.4 ± 0.34
same,IRF reporter,[2]; agonist: 3'3'-cGAMP 10 ug/mL,0.993 ± 0.033
same,IRF reporter,[2]; agonist: LPS 0.1 ug/mL,1.39 ± 0.32
same,IRF reporter,[2]; agonist: MPLA […],0.832 ± 0.083
same,viability score,[3],0.986 (active)
Cc1nc(-c2ccc(OCC(C)C)c(C#N)c2)sc1C(=O)O,NF-kB reporter,[1]; [4],0.891 ± 0.14
same,NF-kB reporter,[1]; agonist: LPS 0.1 ug/mL,0.957 ± 0.34
same,NF-kB reporter,[1]; agonist: MPLA […],1.02 ± 0.065
same,IRF reporter,[2]; agonist: 3'3'-cGAMP 10 ug/mL,0.883 ± 0.048
same,IRF reporter,[2]; agonist: LPS 0.1 ug/mL,0.973 ± 0.3
same,IRF reporter,[2]; agonist: MPLA […],1.06 ± 0.22
same,viability score,[3],1 (active)
C=CCN1C(=O)C(=C2C(=O)N(Cc3ccccc3F)c3ccccc32)SC1=S,NF-kB reporter,[1]; [4],1.09 ± 0.1
same,NF-kB reporter,[1]; agonist: LPS 0.1 ug/mL,1.02 ± 0.079
same,NF-kB reporter,[1]; agonist: MPLA […],1.01 ± 0.062
same,IRF reporter,[2]; agonist: 3'3'-cGAMP 10 ug/mL,0.904 ± 0.039
same,IRF reporter,[2]; agonist: LPS 0.1 ug/mL,1.37 ± 0.18
same,IRF reporter,[2]; agonist: MPLA […],1.13 ± 0.19
same,viability score,[3],1.01 (active)
C=C(Br)Cn1c(COc2ccccc2)nc2ccccc21,NF-kB reporter,[1]; [4],0.562 ± 0.098
same,NF-kB reporter,[1]; agonist: LPS 0.1 ug/mL,1.06 ± 0.12
same,NF-kB reporter,[1]; agonist: MPLA […],1.05 ± 0.084
same,IRF reporter,[2]; agonist: 3'3'-cGAMP 10 ug/mL,1.12 ± 0.036
same,IRF reporter,[2]; agonist: LPS 0.1 ug/mL,1.19 ± 0.28
same,IRF reporter,[2]; agonist: MPLA […],1.19 ± 0.15
same,viability score,[3],0.991 (active)
O=C(Nc1nccs1)c1ccc2c(c1)C(=O)N(C1CCCCC1)C2=O,NF-kB reporter,[1]; [4],1.09 ± 0.086
same,NF-kB reporter,[1]; agonist: LPS 0.1 ug/mL,1.05 ± 0.096
same,NF-kB reporter,[1]; agonist: MPLA […],0.878 ± 0.052
same,IRF reporter,[2]; agonist: 3'3'-cGAMP 10 ug/mL,0.979 ± 0.032
same,IRF reporter,[2]; agonist: LPS 0.1 ug/mL,1.57 ± 0.22
same,IRF reporter,[2]; agonist: MPLA […],1.21 ± 0.21
same,viability score,[3],1 (active)
